This is an account of results in PubChem BioAssay (Tox21).

“And” between values parts separate entries of the source, which are not always exact repeats. Equal values may be shown once. Inconclusive results are not listed. Some compounds were tested as several samples or in several runs, with calls that do not always agree. The source made the active and inactive calls. Calls come from the whole dose curve.
% is set by controls: 0 for no effect and ±100 for the full control effect; potency is the fitted concentration of half-maximal effect.

The experiment is described as follows: qHTS assay for small molecule agonists of the p53 signaling pathway - cell viability (AID 651633).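 For activity change, negative = cytotoxicity: p53RE-bla HCT reporter cells with a stable beta-lactamase p53 reporter.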 Note: nearly all actives have a fitted effect of over 30% in size. The conditions noted are these: p53RE-bla HCT-116 viability, ATP luminescence, 16 h; series mostly up to 83.3 µM; activity change, negative = cytotoxicity: at the top concentration. An excerpt:
National Center for Advancing Translational Sciences [NCATS]
NIH Chemical Genomics Center [NCGC]
U.S. Environmental Protection Agency [EPA]
National Institutes of Environmental Health Sciences [NIEHS]
National Toxicology Program [NTP]
U.S. Food and Drug Administration [FDA]
p53, a tumor suppressor protein, is activated following cellular insult, including DNA damage and other cellular stresses. The activation of p53 regulates cell fate by inducing DNA repair, cell cycle arrest, apoptosis, or cellular senescence. The activation of p53, therefore, is a good indicator of DNA damage and other cellular stresses. […] The activation of the reporter gene under culture conditions can be detected by fluorescence intensity. This cell line was used to screen the Tox21 compound library in a 1536-well plate format and to identify agonists that activate the p53 signaling pathway.
Tox21 Assay Protocol Summary:
The p53RE-bla cells were dispensed at 4,000 cells/5 ul/well in 1536-well black wall/clear bottom plates using a Multidrop dispenser. After the assay plates were incubated at a 37 C/5% CO2 incubator for 5 hours, 23 nL of compounds dissolved in DMSO, positive controls or DMSO only was transferred to the assay plate by a pin tool. The plates were incubated at 37 C for 16 hours. After 1 uL of LiveBLAzerTM B/G FRET substrate was added using a Flying Reagent Dispenser, the plates were incubated at room temperature for 2 hours, and fluorescence intensity was measured by an Envision plate reader.
For cell viability readout that measures cytotoxicity, 4 ul/well of CellTiter-Glo reagent was added into the assay plates using a Flying Reagent Dispenser. After 30 min incubation at room temperature, the luminescence intensity in the plates was measured using a ViewLux plate reader.
A general note: Quantitative high-throughput screening tests each substance at several concentrations.
For the compound `CCC(C)(C)C(=O)O[C@H]1C[C@@H](C)C=C2C=C[C@H](C)[C@H](CC[C@@H]3C[C@@H](O)CC(=O)O3)[C@H]21`, the Potency entry was “inactive and 61.1 µM (active)”.

On to `CCCCN(CCO)CCCC`, for which the “activity change, negative = cytotoxicity” value is 8.63% [at 95.3 µM] (inactive).

For the compound `c1cnc2cc3c(cc2n1)C1CNCC3C1`, the “activity change, negative = cytotoxicity” value was 10.5% [at 95.3 µM] (inactive).

As to `O=C(Nc1ccccc1SSc1ccccc1NC(=O)c1ccccc1)c1ccccc1`, the Potency result is “inactive”.

Regarding `CC1COc2c(N3CCN(C)CC3)c(F)cc3c(=O)c(C(=O)O)cn1c23` (stereo not given), the “activity change, negative = cytotoxicity” value is 11.7% (inactive).

With `Cc1c(O)cccc1C(=O)N[C@@H](CSc1ccccc1)[C@H](O)CN1C[C@H]2CCCC[C@H]2C[C@H]1C(=O)NC(C)(C)C`, the Potency is 21.1 µM (active).

Turning to `O=Cc1ccc(Cl)cc1`, the “activity change, negative = cytotoxicity” value was 20% (inactive).

Take `CCc1cc(C(C)(C)C)c(O)c(C(C)(C)C)c1`: the Potency was 15.5 µM (active) and inactive.

As to `NCCO`, the Potency entry was “inactive”.

In the case of `CC(=O)Nc1ccc(C(=O)CCl)cc1`, the Potency result is “inactive and 30.6 µM (active)”.

On to `CN(C)c1ccc(C(=C2C=CC(=[N+](C)C)C=C2)c2ccccc2)cc1`, for which the Potency was 23.7 µM (active) and 273 nM (active).

With `CCN(CC)c1ccc2c(C)cc(=O)oc2c1`, the Potency result is “inactive”.

`Nc1ccc2cc3ccccc3cc2c1`: the Potency entry is “inactive”.

For the compound `Cc1scc2c1N(C(=O)CN1CCN(C)CC1)c1ccccc1NC2=O`, the “activity change, negative = cytotoxicity” value was 14.2% (inactive).

As to `Cc1cc(C(C)(C)C)c(O)c(C(C)(C)C)c1`, the Potency result was “inactive”.

Take `Cc1occc(=O)c1OC(=O)C(C)C`: the “activity change, negative = cytotoxicity” value was -5.87% (inactive).

`OCC(CO)N[C@H]1C[C@](O)(CO)[C@@H](O)[C@H](O)[C@H]1O`: the “activity change, negative = cytotoxicity” value was 13.2% (inactive).

Turning to `NCCCCCC(=O)O`, the “activity change, negative = cytotoxicity” value is -11.6% [at 39.1 µM] (inactive).

Consider `COc1ccc(COC(C)=O)cc1`, for which the Potency result was “inactive”.

Regarding `CCc1ccc(C(c2ccc(CC)cc2)C(Cl)Cl)cc1`, the Potency entry was “inactive”.

Regarding `CC1COC(=O)O1` (stereo not given), the Potency result is “inactive”.

As for `CCOc1ccc2c(c1)C(C)=CC(C)(C)N2`, the Potency result was “inactive”.

Turning to `CCCCCC(=O)O[C@]1(C(C)=O)CC[C@H]2[C@@H]3CCC4=CC(=O)CC[C@]4(C)[C@H]3CC[C@@]21C`, the Potency was 26.6 µM (active) and 54.1 µM (active).

Consider `C=CC(=O)OCCCCCCOC(=O)C=C`, for which the “activity change, negative = cytotoxicity” value is -9.91% (inactive).

Turning to `O=C(O)c1cccc(C(=O)O)c1`, the Potency result was “inactive”.

For `Cc1ccc(-c2cc(C(F)(F)F)nn2-c2ccc(S(N)(=O)=O)cc2)cc1`, the Potency is 54.3 µM (active).

With `CC(=O)CC(C)=O`, the “activity change, negative = cytotoxicity” value was 19.1% [at 95.3 µM] (inactive).

In the case of `CCC(CO)(CO)COCC(CC)(CO)CO`, the “activity change, negative = cytotoxicity” value is 10.4% (inactive).

As for `CC(C)CCOC(=O)c1ccc(N(C)C)cc1`, the “activity change, negative = cytotoxicity” value is -6.01% (inactive).

With `COc1nc(C)nc(Cl)c1NC1=NCCN1`, the “activity change, negative = cytotoxicity” value was 20.4% [at 39.1 µM] (inactive).

For `c1ccc2c(c1)CCCC2C1=NCCN1` (stereo not given), the “activity change, negative = cytotoxicity” value was 8.51% (inactive).

Consider `CCOc1ccccc1C(N)=O`, for which the Potency entry was “inactive”.

Regarding `Cc1cccc(O)c1C`, the Potency result was “inactive”.

With `CCCCCCCCCCCCCC[P+](CCCC)(CCCC)CCCC`, the Potency was 24.2 µM (active) and 15.4 µM (active).

`BrC1CCC(Br)C(Br)CCC(Br)C(Br)CCC1Br` (stereo not given): the Potency is 15.3 µM (active) and 25.9 µM (active).

In the case of `NC(=Nc1ccccc1)Nc1ccccc1`, the Potency result is “inactive”.

For `CC(N)=O`, the “activity change, negative = cytotoxicity” value is 10.5% [at 260 µM] (inactive).

As for `O=C(O)CCc1ccccc1`, the “activity change, negative = cytotoxicity” value is 16.4% (inactive).

Turning to `NC12CC3CC(CC(C3)C1)C2`, the “activity change, negative = cytotoxicity” value is 18.5% (inactive).

For `O=C(O)CP(=O)(O)O`, the “activity change, negative = cytotoxicity” value was 5.66% (inactive).
